# Assay results as given in paper PMC7862700, “An all-to-all approach to the identification of sequence-specific readers for epigenetic DNA modifications on cytosine”.
# Legend:
# Test in all cases: DAPPL (digital affinity profiling via proximity ligation, sequencing); 10 mM Tris-HCl pH 7.5, 50 mM NaCl, 1 mM DTT, 4% glycerol, room temperature, 30 min; GST-TFs on glutathione beads, 16-mer random dsDNA library, 0.1% formaldehyde crosslink after washing; high values mean tight binding
# FEV = molecular target: T1, FEV (Homo sapiens, UniProt Q99581 1-238); settings: protein: recombinant; tags: N-terminal GST; dsDNA, one strand shown
# T1 sequence: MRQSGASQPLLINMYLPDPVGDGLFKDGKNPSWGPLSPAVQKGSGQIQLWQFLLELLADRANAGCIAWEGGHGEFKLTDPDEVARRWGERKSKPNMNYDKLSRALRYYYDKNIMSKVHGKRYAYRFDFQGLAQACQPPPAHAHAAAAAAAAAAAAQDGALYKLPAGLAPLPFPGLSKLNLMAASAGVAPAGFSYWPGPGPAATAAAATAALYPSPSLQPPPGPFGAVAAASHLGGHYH
# Procedure, shortened: (§1)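 Human transcription factors carrying a GST fusion were produced in yeast, bound to glutathione beads, tagged with DNA barcodes and pooled together with a tag-only sample. Each pool was held with 200 nmole of a random double-stranded 16-mer DNA library in Tris/NaCl/DTT/glycerol buffer for 30 min at room temperature, then washed, crosslinked in 0.1% formaldehyde, proximity-ligated with BsaI/T4 ligase (1 h, 37 °C), PCR-amplified and sequenced on an Illumina NextSeq500. Binding signal is the read frequency of each hexamer for a given factor divided by its frequency in the tag-only sample.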
# ETV5 = ETV5 (Homo sapiens, UniProt P41161 1-510); settings: protein: recombinant; tags: N-terminal GST; dsDNA, one strand shown
# Procedure, shortened: as §1
# HSF1 = HSF1 (Homo sapiens, UniProt Q00613 1-529); settings: protein: recombinant; tags: N-terminal GST; chain copies: 3; dsDNA, one strand shown
# Procedure, shortened: as §1
# SPIC = molecular target: T2, SPIC (Homo sapiens, UniProt Q8N5J4 1-248); settings: protein: recombinant; tags: N-terminal GST; dsDNA, one strand shown
# T2 sequence: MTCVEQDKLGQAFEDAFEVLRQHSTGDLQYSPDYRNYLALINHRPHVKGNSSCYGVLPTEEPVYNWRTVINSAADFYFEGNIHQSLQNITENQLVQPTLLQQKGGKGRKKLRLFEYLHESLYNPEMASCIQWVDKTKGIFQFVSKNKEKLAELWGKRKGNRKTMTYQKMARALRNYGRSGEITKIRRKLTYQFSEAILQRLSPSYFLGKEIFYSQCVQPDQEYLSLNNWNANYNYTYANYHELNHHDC
# Procedure, shortened: as §1
# ELF4 = ELF4 (Homo sapiens, UniProt Q99607 1-663); settings: protein: recombinant; tags: N-terminal GST; dsDNA, one strand shown
# Procedure, shortened: as §1
# ELK4 = molecular target: T3, ELK4 (Homo sapiens, UniProt P28324-2 1-405); settings: protein: recombinant; tags: N-terminal GST; dsDNA, one strand shown
# T3 sequence: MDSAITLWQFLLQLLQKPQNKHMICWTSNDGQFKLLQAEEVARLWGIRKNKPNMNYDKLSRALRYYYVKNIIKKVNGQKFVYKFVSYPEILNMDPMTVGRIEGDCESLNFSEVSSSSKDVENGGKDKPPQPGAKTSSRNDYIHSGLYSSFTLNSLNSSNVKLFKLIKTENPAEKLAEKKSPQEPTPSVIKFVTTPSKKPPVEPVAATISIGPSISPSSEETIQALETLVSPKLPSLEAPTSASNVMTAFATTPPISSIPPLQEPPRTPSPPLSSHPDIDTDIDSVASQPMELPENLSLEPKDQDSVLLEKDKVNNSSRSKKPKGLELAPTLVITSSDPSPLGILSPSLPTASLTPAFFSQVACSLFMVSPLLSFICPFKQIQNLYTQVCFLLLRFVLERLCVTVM
# Procedure, shortened: as §1
# ETV2 = molecular target: T4, ETV2 (Homo sapiens, UniProt O00321 1-342); settings: protein: recombinant; tags: N-terminal GST; dsDNA, one strand shown
# T4 sequence: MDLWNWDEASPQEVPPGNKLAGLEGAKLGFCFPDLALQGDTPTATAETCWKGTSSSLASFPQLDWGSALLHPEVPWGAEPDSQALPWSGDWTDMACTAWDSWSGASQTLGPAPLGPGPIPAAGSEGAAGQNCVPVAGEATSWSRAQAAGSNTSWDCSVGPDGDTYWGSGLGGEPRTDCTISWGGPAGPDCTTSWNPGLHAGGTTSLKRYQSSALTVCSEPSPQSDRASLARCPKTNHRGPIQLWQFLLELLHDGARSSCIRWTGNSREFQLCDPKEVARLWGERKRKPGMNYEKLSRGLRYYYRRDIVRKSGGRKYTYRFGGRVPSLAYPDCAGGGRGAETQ
# Procedure, shortened: as §1
# ELF3 = molecular target: T5, ELF3 (Homo sapiens, UniProt P78545 1-371); settings: protein: recombinant; tags: N-terminal GST; dsDNA, one strand shown
# T5 sequence: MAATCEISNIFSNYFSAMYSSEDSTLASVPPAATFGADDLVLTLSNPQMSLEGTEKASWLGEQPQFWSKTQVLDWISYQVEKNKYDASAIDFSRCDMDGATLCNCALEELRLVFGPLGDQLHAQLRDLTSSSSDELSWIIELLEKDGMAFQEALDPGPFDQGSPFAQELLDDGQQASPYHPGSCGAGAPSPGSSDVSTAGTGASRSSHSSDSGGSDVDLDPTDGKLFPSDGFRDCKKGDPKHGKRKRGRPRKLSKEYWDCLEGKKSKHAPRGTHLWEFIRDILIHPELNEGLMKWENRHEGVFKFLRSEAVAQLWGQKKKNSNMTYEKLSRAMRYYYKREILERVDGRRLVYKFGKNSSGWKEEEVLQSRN
# Procedure, shortened: as §1
# CRX = CRX (Homo sapiens, UniProt O43186 1-299); settings: protein: recombinant; tags: N-terminal GST; dsDNA, one strand shown
# Procedure, shortened: as §1
# ETV1 = ETV1 (Homo sapiens, UniProt P50549 1-477); settings: protein: recombinant; tags: N-terminal GST; dsDNA, one strand shown
# Procedure, shortened: as §1
# Chain of ETV1 (P50549 whole entry): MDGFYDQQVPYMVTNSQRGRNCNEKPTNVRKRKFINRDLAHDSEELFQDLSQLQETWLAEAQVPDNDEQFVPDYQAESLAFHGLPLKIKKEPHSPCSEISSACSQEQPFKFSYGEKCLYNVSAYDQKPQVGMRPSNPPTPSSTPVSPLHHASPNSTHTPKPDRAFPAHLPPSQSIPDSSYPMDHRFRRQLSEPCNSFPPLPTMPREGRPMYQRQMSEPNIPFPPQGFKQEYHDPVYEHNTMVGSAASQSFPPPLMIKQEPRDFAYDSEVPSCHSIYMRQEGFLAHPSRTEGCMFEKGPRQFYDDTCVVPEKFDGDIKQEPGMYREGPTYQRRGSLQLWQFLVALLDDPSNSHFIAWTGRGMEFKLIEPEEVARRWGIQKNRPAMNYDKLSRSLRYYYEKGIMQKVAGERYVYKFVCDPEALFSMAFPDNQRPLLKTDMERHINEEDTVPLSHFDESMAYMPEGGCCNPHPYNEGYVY
# Chain of ETV5 (P41161 whole entry): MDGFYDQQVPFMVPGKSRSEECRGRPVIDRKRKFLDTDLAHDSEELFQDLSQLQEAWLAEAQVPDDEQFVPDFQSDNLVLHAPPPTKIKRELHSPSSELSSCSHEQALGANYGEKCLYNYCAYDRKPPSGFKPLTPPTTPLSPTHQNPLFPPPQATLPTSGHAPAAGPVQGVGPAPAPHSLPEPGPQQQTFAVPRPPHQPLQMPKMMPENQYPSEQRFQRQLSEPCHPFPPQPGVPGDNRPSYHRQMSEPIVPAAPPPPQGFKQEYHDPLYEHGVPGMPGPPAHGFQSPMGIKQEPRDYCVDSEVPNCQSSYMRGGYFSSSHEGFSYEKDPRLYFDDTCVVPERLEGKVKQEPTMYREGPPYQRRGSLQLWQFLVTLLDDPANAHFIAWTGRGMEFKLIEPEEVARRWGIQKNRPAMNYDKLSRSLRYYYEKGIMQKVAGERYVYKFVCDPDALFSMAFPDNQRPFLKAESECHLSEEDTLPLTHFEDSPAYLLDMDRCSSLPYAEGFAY
# Chain of ELF4 (Q99607 whole entry): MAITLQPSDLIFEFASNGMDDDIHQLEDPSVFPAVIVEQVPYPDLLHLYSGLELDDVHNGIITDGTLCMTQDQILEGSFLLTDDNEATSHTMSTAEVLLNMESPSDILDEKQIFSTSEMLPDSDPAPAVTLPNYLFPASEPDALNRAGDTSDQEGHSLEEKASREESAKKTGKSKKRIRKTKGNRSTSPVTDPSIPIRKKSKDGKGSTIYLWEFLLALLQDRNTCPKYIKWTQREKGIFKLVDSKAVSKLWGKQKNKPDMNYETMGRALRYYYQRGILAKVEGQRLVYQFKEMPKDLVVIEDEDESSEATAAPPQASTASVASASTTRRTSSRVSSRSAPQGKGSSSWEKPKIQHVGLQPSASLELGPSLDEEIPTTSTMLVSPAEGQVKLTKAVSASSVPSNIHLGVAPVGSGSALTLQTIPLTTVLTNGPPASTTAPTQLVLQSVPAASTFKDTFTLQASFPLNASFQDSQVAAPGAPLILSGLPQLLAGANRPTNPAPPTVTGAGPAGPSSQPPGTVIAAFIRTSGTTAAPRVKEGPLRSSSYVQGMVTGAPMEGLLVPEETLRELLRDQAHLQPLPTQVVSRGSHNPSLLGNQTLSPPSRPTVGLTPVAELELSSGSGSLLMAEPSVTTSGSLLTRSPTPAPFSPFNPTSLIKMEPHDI
# Chain of CRX (O43186 whole entry): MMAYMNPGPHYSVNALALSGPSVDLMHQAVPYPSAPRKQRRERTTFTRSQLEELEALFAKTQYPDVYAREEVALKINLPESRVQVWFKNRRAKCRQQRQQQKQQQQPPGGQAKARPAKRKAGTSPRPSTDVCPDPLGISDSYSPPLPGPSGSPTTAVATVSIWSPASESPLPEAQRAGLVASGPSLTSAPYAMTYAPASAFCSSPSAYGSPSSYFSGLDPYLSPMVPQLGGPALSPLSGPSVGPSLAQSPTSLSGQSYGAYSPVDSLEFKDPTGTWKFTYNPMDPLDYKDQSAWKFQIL
# Chain of HSF1 (Q00613 whole entry): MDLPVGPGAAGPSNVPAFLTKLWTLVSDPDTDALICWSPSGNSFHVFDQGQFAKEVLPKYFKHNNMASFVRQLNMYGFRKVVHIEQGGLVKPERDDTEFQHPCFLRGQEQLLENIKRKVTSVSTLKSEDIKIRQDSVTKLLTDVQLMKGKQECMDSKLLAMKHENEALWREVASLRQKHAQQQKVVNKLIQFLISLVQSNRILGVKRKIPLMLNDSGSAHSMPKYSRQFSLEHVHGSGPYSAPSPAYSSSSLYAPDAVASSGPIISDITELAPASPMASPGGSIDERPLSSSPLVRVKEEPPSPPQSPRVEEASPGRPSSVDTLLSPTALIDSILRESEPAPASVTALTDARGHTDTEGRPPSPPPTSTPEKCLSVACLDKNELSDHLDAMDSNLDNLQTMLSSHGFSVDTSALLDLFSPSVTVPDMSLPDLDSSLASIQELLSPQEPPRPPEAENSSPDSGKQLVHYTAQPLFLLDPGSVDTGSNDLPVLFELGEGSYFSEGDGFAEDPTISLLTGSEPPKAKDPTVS
sequence,measurement,setting,value
ATGTTA,binding signal,FEV,"1.13 fold enrichment (6-mer frequency, TF over GST control)"
same,binding signal,ETV5,"1.25 fold enrichment (6-mer frequency, TF over GST control)"
same,binding signal,HSF1,"1.12 fold enrichment (6-mer frequency, TF over GST control)"
same,binding signal,SPIC,"1.28 fold enrichment (6-mer frequency, TF over GST control)"
same,binding signal,ELF4,"1.33 fold enrichment (6-mer frequency, TF over GST control)"
same,binding signal,ELK4,"1.23 fold enrichment (6-mer frequency, TF over GST control)"
same,binding signal,ETV2,"1.24 fold enrichment (6-mer frequency, TF over GST control)"
same,binding signal,ELF3,"1.17 fold enrichment (6-mer frequency, TF over GST control)"
same,binding signal,CRX,"1.31 fold enrichment (6-mer frequency, TF over GST control)"
same,binding signal,ETV1,"1.3 fold enrichment (6-mer frequency, TF over GST control)"
